# Unmarked numbers belong to inactive results. Records with an inconclusive call do not appear. Where a call stands in place of a potency, no number is given. The source made the active and inactive calls. Unless noted, the call rests on the fitted dose curve; in most records, active means well fitted curve in the direction sought with a large enough effect in the repeat runs; inconclusive means weak or mixed curves; inactive means no such curve, though single readings can be large; an effect the other way counts as inactive or inconclusive.
# Tests used:
# [1] = qHTS assay to identify small molecule agonists of the hypoxia (HIF-1) signaling pathway - cell viability counter screen (AID 1224844; calls by dose curve; further: nearly all actives have a fitted effect of over 50% in size; further: potency means the concentration at half of the fitted maximal effect)
# Procedure, shortened: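 ME-180 HRE-bla cells, 2,000/well, 0.5% dialyzed FBS; 5 hr settle, 17 hr compound at 37C/5% CO2; CCF4-AM reporter read first, then CellTiter-Glo luminescence after 30 min RT.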
# [2] = qHTS assay to identify small molecule agonists of H2AX - cell viability counter screen (AID 1224847; calls by dose curve; further: nearly all actives have a fitted effect of over 30% in size; further: potency means the concentration at half of the fitted maximal effect)
# Procedure, shortened: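 We seed wild-type CHO-K1 cells overnight, treat them for 3 hr at 37C with compounds in 15-concentration series, and quantify remaining viability by CellTiter-Glo luminescence.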
# [3] = qHTS assay to identify small molecule agonists of the estrogen related receptor (ERR) signaling pathway from Tox21 library (AID 1224849; calls by dose curve; further: nearly all actives have a fitted effect of over 15% in size); conditions: ERR reporter cell line, ONE-Glo luciferase, 18 h; at 92.4 µM (top of the series) unless noted
# Procedure, shortened: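 ERR cells, 6 h pre-incubation 37 C/5% CO2; cpd in DMSO pinned; 18 h 37 C; ONE-Glo added, 30 min RT; luminescence read. Agonist mode, qHTS.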
# [4] = qHTS RealTime-Glo MT Cell Viability Assay in HepG2 cells - 24 hour (AID 1224867); further: nearly all actives have a fitted effect of over 50% in size; further: potency means the concentration at half of the fitted maximal effect
# Procedure, shortened: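 qHTS, HepG2, 600 cells/well, RealTime-Glo (NanoLuc + prosubstrate) added with cells; 5 h preincubation; DMSO compound addition; 37 C; luminescence at 0/8/16/24/32/40 h.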
# [5] = A CellTox Green Cytotoxicity Assay to monitor cytotoxicity in HEK293 cells - 0 hour (AID 1224869); further: nearly all actives have a fitted effect of over 50% in size
# Procedure, shortened: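 Nonlytic real-time cytotoxicity: HEK293 + CellTox Green reagent plated, 5 h preincubation, pintool compound addition (23 nL in DMSO), 37 C for 40 h, fluorescence measured at successive time points.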
# [6] = qHTS RealTime-Glo MT Cell Viability Assay in HepG2 cells - 40 hour (AID 1224870); further: nearly all actives have a fitted effect of over 50% in size; further: potency means the concentration at half of the fitted maximal effect
# Procedure, shortened: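 HepG2 cells mixed with RealTime-Glo MT reagents (NanoLuc plus cell-permeant prosubstrate) were seeded at 600 cells/well, incubated 5 h at 37 C/5% CO2, then pinned with compounds in DMSO; nonlytic luminescence tracked viability during 40 h treatment.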
# [7] = qHTS RealTime-Glo MT Cell Viability Assay in HEK293 cells - 32 hour (AID 1224868); further: nearly all actives have a fitted effect of over 50% in size; further: potency means the concentration at half of the fitted maximal effect
# Procedure, shortened: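 Assay medium contained NanoLuc luciferase plus cell-permeant prosubstrate, added with HEK293 cells at 600 cells/well. After 5 h at 37 C/5% CO2 compounds were added; plates stayed at 37 C for 40 h with serial luminescence reads.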
# [8] = qHTS assay to identify small molecule antagonists of the estrogen related receptor (ERR) signaling pathway from Tox21 library (AID 1224848); further: nearly all actives have a fitted effect of over 50% in size; further: potency means the concentration at half of the fitted maximal effect
# Procedure, shortened: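 Cells: ERR line, 2,000/well; 6 h preincubation 37 C/5% CO2. Cpd in DMSO via pin tool; 18 h, 37 C. ONE-Glo, 30 min RT, luminescence.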
# [9] = qHTS assay to identify small molecule agonists of H2AX (AID 1224845; active means well fitted activation curve with a large enough effect in the signal ratio in the repeat runs, not every such curve was filed as active; the % refers to the signal ratio; further: potency means the concentration at half of the fitted maximal effect)
# Procedure, shortened: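 Wild-type CHO-K1 cells plated overnight, then exposed 3 hr at 37C to compounds at 15 concentrations (0.76% DMSO). Lysed, then HTRF anti-pH2AX(S139)-cryptate/anti-H2AX-d2 detection after 24 hr at room temperature; emissions 665 and 620 nm.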
# [10] = qHTS assay to identify small molecule agonists of the hypoxia (HIF-1) signaling pathway (AID 1224846; active means well fitted activation curve with a large enough effect in the signal ratio in the repeat runs, not every such curve was filed as active; the % refers to the signal ratio; further: potency means the concentration at half of the fitted maximal effect)
# Procedure, shortened: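 Cell line: CellSensor HRE-bla ME-180; 2,000 cells/well; 0.5% dialyzed FBS; 5 h preincubation; DMSO compound pin transfer; 17 h, 37C, 5% CO2; CCF4-AM added; bla FRET signal scored for activation.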
Compound,Potency [1],Potency [2],"activity change, positive = activation [3]",Potency [4],Potency [5],Potency [6],Potency [7],Potency [8],Potency [9],Potency [10]
O=C(OCC1CO1)C1CCCCC1C(=O)OCC1CO1 (stereo not drawn),inactive,inactive,-46.8%,inactive,inactive,inactive,,,,
Clc1ccc(C(Cn2ccnc2)OCc2ccc(Sc3ccccc3)cc2)c(Cl)c1 (stereo not drawn),inactive,inactive,,inactive,inactive,inactive,inactive,,,
Cc1ccc(O)c2ncccc12,inactive,,-58.3% [at 42.5 µM],inactive,inactive,inactive,inactive,18.8 µM (active),,
O=C(O)c1cc(O)c2c(c1)C(=O)c1cccc(O)c1C2=O,inactive,inactive,,inactive,inactive,inactive,inactive,,,
[Cl][Bi]([Cl])([c]1ccccc1)([c]1ccccc1)[c]1ccccc1,19.4 µM (active),35.5 µM (active),,6.88 µM (active),inactive,7.71 µM (active),2.44 µM (active),,,
CC(C)CCCCCCCCCCCCCCC(=O)O,17.4 µM (active),1.6 µM (active),-17%,inactive,inactive,inactive,,,,
CCCCCCCCCCCC(=O)NCCCN(C)C,49 µM (active),101 µM (active),,43.6 µM (active),inactive,38.9 µM (active),38.9 µM (active),,,
NC(=O)C1(N2CCCCC2)CCN(CCCN2c3ccccc3CCc3ccc(Cl)cc32)CC1,21.3 µM (active),55.2 µM (active),,23.9 µM (active),inactive,23.9 µM (active),21.3 µM (active),,,
CCCCCCCC/C=C\CCCCCCCCOCCO,28.4 µM (active),65.6 µM (active),,,inactive,inactive,3.19 µM (active),,,
CCCCCCCCCCCC[N+](C)(C)CCCCCCCCCCCC,21.9 µM (active),,-72.6%,7.76 µM (active),inactive,6.92 µM (active),5.49 µM (active),13.7 µM (active),,
CNc1ccc(O)cc1,21.8 µM (active),101 µM (active),-69.6%,,inactive,,12.3 µM (active),,,
COc1ccc(-c2ccc3cc(C(=O)O)ccc3c2)cc1C12CC3CC(CC(C3)C1)C2,13.4 µM (active),inactive,-10.4% [at 42.5 µM],,inactive,,5.35 µM (active),,,
CC(C)n1nc(-c2cc3cc(O)ccc3[nH]2)c2c(N)ncnc21,1.9 µM (active),inactive,-55.4% [at 42.5 µM],,inactive,,0.239 µM (active),1.06 µM (active),,
CCCCCOc1ccccc1/C(=C\SC)n1ccnc1,21.3 µM (active),,-47.2% [at 42.5 µM],inactive,inactive,inactive,,21.1 µM (active),,
CCCCCCCCCCCCCC[P+](CCCC)(CCCC)CCCC (tested in a mixture with another compound),15.6 µM (active),3.6 µM (active),,19.6 µM (active),inactive,19.6 µM (active),0.553 µM (active),,,
COc1cccc2c1C(=O)c1c(O)c3c(c(O)c1C2=O)C[C@@](O)(C(=O)CO)C[C@@H]3O[C@H]1C[C@H](N)[C@H](O[C@@H]2CCCCO2)[C@H](C)O1,12 µM (active),,-55.4% [at 42.5 µM],2.13 µM (active),inactive,1.9 µM (active),0.239 µM (active),4.22 µM (active),,
Cc1cc(O)c2ccccc2c1O,13.4 µM (active),,-47.1% [at 42.5 µM],13.4 µM (active),inactive,13.4 µM (active),8.49 µM (active),13.3 µM (active),,
CCN(CC)CCCC(C)Nc1c2ccc(Cl)cc2nc2ccc(OC)cc12 (stereo not drawn),16.9 µM (active),inactive,,6.74 µM (active),inactive,5.35 µM (active),2.68 µM (active),,,
On1ccccc1=S,0.432 µM (active),,-71.1%,0.544 µM (active),inactive,0.485 µM (active),4.32 µM (active),1.21 µM (active),,
Nc1cc(C(F)(F)F)ccc1S,inactive,inactive,-31.1% [at 42.5 µM],inactive,inactive,inactive,inactive,,,
CC1=C(/C=C/C(C)=C/C=C/C(C)=C/C=O)C(C)(C)CCC1,30.7 µM (active),39.9 µM (active),,54.6 µM (active),inactive,,19.4 µM (active),,,
CCCC(C)c1ccccc1O (stereo not drawn),,80 µM (active),,inactive,inactive,inactive,inactive,,inactive,
CCCCCCCCn1sc(Cl)c(Cl)c1=O,6.16 µM (active),,,4.9 µM (active),inactive,6.92 µM (active),3.89 µM (active),,,
O=CC=C(c1ccccc1)c1ccccc1,inactive,,,inactive,inactive,inactive,17.5 µM (active),,,

Compound,Potency [1],Potency [2],"activity change, positive = activation [3]",Potency [4],Potency [5],Potency [6],Potency [7],Potency [8],Potency [9],Potency [10]
CCC1=C[C@@H]2CN(C1)Cc1c([nH]c3ccccc13)[C@@](C(=O)OC)(c1cc3c(cc1OC)N(C)[C@H]1[C@@](O)(C(=O)OC)[C@H](OC(C)=O)[C@]4(CC)C=CCN5CC[C@]31[C@@H]54)C2,,,-48.8% [at 42.5 µM],,inactive,,0.0151 µM (active),18.8 µM (active),inactive,
CCOC(=O)O[C@]1(C(=O)OCCl)CC[C@H]2[C@@H]3CCC4=CC(=O)C=C[C@]4(C)[C@H]3[C@@H](O)C[C@@]21C,,inactive,,,inactive,inactive,,,inactive,
Oc1c(Cl)cc(Cl)c2cccnc12,,inactive,-66% [at 42.5 µM],inactive,inactive,inactive,,9.44 µM (active),39.1 µM (active),
NNc1nc(-c2ccc(N)cc2)cs1,inactive,,-40.8%,inactive,inactive,inactive,,61.1 µM (active),,
Cc1cccc(CN2CCN(C(c3ccccc3)c3ccc(Cl)cc3)CC2)c1 (stereo not drawn),,,-29.2% [at 42.5 µM],inactive,inactive,inactive,inactive,26.6 µM (active),inactive,
CNCc1cc(F)ccc1Oc1ccc(Cl)c(Cl)c1,,45 µM (active),-40.3%,49 µM (active),inactive,,43.6 µM (active),48.6 µM (active),inactive,
Cc1ccc2oc(CN(Cc3ccccc3)C(=O)Nc3c(F)cc(F)cc3F)c(-c3ccc(Cl)cc3)c2c1,inactive,,-42.4%,,inactive,,inactive,23.6 µM (active),,
Nc1nc2ccccc2n1Cc1ccc(F)cc1,,inactive,-28.8% [at 42.5 µM],inactive,inactive,inactive,,,inactive,
Oc1ccc(N=Nc2ccccc2)cc1,inactive,,,inactive,inactive,inactive,19.8 µM (active),,,
Oc1cccc(-c2c3nc(c(-c4cccc(O)c4)c4ccc([nH]4)c(-c4cccc(O)c4)c4nc(c(-c5cccc(O)c5)c5ccc2[nH]5)CC4)C=C3)c1,inactive,,,,inactive,inactive,,,,
N/C(=N\N=C\c1ccc(Cl)cc1)N/N=C/c1ccc(Cl)cc1,23.9 µM (active),,-44.1% [at 42.5 µM],,inactive,,,29.8 µM (active),,
N=C1N=C(N)c2ccccc21,21.9 µM (active),,,,inactive,,24.5 µM (active),,,
Cc1cc(C2CCCCC2)n(O)c(=O)c1,,inactive,,inactive,inactive,inactive,1.69 µM (active),,9.82 µM (active),
C[C@@H]1C[C@H]2[C@@H]3CCC4=CC(=O)C=C[C@]4(C)[C@@]3(Cl)[C@@H](O)C[C@]2(C)[C@@]1(OC(=O)c1ccco1)C(=O)CCl,,,-51.1% [at 42.5 µM],,inactive,,inactive,13.3 µM (active),inactive,
O=C1CCCCCN1SSN1CCCCCC1=O,43.6 µM (active),,-43.7%,,inactive,,inactive,54.5 µM (active),,
Cc1cc(=O)oc2cc(N(C)C)ccc12,,inactive,,,inactive,inactive,,inactive,inactive,49 µM (active)
C=C(C)C(=O)OCC(O)COc1ccc(C(C)(C)c2ccc(OCC(O)COC(=O)C(=C)C)cc2)cc1 (stereo not drawn),,35.7 µM (active),-80.3%,19.5 µM (active),inactive,,12.3 µM (active),27.3 µM (active),inactive,
O=c1cccccc1O,,inactive,,inactive,inactive,inactive,,,40.9 µM (active),
CCOc1ccc2nc3cc(N)ccc3c(N)c2c1,,,,10.7 µM (active),inactive,8.49 µM (active),15.1 µM (active),,inactive,
Cc1onc(-c2ccccc2Cl)c1C(=O)N[C@@H]1C(=O)N2[C@@H]1SC(C)(C)[C@@H]2C(=O)O,inactive,,,inactive,inactive,inactive,inactive,,,
N#CSc1ccc(N)c([N+](=O)[O-])c1,,,-63.3%,,inactive,inactive,49.3 µM (active),43.5 µM (active),inactive,
O=[N+]([O-])c1cc([N+](=O)[O-])c2ccc(S(=O)(=O)O)cc2c1O,inactive,,,inactive,inactive,inactive,inactive,,,
COCCCC/C(=N\OCCN)c1ccc(C(F)(F)F)cc1,,inactive,-2.43% [at 42.5 µM],inactive,inactive,inactive,,inactive,inactive,

# Reference: PubChem BioAssay (Tox21)
